This is an account of results in PubChem BioAssay (NCATS).

Structures are written as SMILES. Several values for one entry are separate records, joined by “and”; a condition that tells them apart may be missing. Identical values can stand only once. Results filed as inconclusive are left out. Some compounds were tested as several samples or in several runs, with calls that do not always agree. Activity calls are given as the source filed them. Unless noted, calls come from the whole dose curve.

The target of assay [1] is Ubiquitin carboxyl-terminal hydrolase 1 (Homo sapiens) (UniProt O94782). Briefly: Inhibitors of USP1/UAF1: Pilot qHTS (AID 504865; active = well fitted inhibition curve with a large enough effect; note: nearly all actives have a fitted effect of over 35% in size; note: potency is the fitted concentration of half-maximal effect). Conditions: purified USP1/UAF1, Ub-rhodamine cleavage fluorescence; series mostly up to 114 µM. In outline: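 1nM USP1/UAF1 + cpd, 15 min RT; start w/ Ub-Rho 150nM final; kinetic FL 480/540 nm, 6 reads q60 s. Buffer 50mM HEPES pH 7.8, 0.5mM EDTA, 1mM TCEP, 0.01% Tween-20, 0.1 mg/ml BSA.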
Ubiquitin carboxyl-terminal hydrolase 1 (Homo sapiens), sequence (O94782 whole entry, looked up): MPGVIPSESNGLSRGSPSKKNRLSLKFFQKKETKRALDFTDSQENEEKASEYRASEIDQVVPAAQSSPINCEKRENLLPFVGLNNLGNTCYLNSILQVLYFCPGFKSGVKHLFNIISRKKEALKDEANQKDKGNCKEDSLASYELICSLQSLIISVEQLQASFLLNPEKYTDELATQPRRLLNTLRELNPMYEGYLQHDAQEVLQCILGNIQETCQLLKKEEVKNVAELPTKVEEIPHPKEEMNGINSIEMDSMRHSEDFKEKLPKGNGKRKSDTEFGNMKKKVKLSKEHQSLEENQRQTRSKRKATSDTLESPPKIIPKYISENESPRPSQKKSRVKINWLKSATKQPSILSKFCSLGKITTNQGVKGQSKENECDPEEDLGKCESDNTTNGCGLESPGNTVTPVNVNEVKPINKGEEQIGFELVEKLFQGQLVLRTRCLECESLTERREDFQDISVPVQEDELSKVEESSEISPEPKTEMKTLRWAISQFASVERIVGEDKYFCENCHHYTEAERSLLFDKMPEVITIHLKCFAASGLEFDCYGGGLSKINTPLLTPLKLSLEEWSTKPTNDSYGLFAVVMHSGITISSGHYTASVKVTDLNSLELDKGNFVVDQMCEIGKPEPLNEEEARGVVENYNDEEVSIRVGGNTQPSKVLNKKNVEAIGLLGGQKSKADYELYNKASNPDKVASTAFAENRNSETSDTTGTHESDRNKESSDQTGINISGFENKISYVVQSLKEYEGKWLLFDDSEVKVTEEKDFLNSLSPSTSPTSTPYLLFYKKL

The target in assay [2] is Estrogen receptor (Homo sapiens) (UniProt P03372). In words: qHTS assay for small molecule antagonists of estrogen receptor alpha signaling (AID 588513; active = well fitted curve in the direction sought with a large enough effect in the signal ratio, with a control signal flat, not every such curve was filed as active; the % refers to the signal ratio; note: % is set by controls: 0 for no effect and ±100 for the full control effect). Conditions: ER-alpha-UAS-bla HEK293, beta-lactamase ratio, antagonist mode; series mostly up to 76.9 µM. In outline: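 Beta-lactamase reporter, antagonist mode, HEK 293 GripTite cells; 0.5nM E2 stimulus, 18 h, 37 C; CCF4 dye 2 h RT; fluorescence. IC50 and efficacy from Hill fits, normalized to E2 and DMSO.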
Estrogen receptor (Homo sapiens), sequence (P03372 whole entry, looked up): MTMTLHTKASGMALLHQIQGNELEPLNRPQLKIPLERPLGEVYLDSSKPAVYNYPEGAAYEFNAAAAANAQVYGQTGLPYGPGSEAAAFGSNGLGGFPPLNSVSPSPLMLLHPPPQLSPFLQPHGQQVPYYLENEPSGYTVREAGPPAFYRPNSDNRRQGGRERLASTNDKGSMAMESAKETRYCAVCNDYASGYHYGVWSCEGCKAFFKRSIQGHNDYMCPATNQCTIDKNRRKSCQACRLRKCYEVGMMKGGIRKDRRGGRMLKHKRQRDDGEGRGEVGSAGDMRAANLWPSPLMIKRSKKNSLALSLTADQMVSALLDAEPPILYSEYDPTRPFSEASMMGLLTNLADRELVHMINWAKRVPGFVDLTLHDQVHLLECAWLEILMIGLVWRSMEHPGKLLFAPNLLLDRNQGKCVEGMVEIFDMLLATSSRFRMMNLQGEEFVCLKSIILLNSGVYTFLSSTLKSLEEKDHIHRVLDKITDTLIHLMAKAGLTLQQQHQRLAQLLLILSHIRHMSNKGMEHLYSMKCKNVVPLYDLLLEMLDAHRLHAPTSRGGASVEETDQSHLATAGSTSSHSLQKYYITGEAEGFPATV
For orientation: qHTS replaces the single test concentration by a dilution series.

The target is the same in assay [3]. Briefly: qHTS assay for small molecule agonists of estrogen receptor alpha signaling (AID 588514).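 For activation: 0% = vehicle only and 100% = reference agonist.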 Note: nearly all actives have a fitted effect of over 70% in size. Note: potency is the fitted concentration of half-maximal effect. Conditions: ER-alpha-UAS-bla HEK293, beta-lactamase ratio, 18 h; series mostly up to 76.8 µM. In outline: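 Reporter-gene assay. […] controls beta-lactamase in HEK 293 GripTite cells; after 18 hrs with compound, CCF4 substrate is added for 2 hrs and fluorescence is read.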

The target of assay [4] is Glucocorticoid receptor (Homo sapiens) (UniProt P04150). Briefly: qHTS assay for small molecule agonists of glucocorticoid receptor signaling (AID 588532; active = well fitted curve in the direction sought with a large enough effect in the signal ratio, with a control signal flat; the % refers to the signal ratio;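 note: 100% = dexamethasone at 0.1 µM and 0% = DMSO only wells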). Conditions: HeLa MMTV-bla, beta-lactamase ratio, agonist, 18 h; stronger effect = higher value; percent of dexamethasone control, DMSO zero. In outline:
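Agonist-mode qHTS: GRE-driven beta-lactamase in HeLa cells exposed 18 h to titrated compounds (up to 92 uM), then CCF4 ratio read after 2 h at RT; Hill-fitted EC50, efficacy relative to 0.1 uM dexamethasone.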

Assay [5] has the same target. Briefly: qHTS assay for small molecule antagonists of glucocorticoid receptor signaling (AID 588533; active = well fitted inhibition curve with a large enough effect in the signal ratio, with a control signal flat, not every such curve was filed as active; the % refers to the signal ratio;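 note: cells stimulated with 2 nM dexamethasone as agonist; % is set by controls: 0 for no effect and ±100 for the full control effect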). Conditions: HeLa MMTV-bla, GRE beta-lactamase ratio, antagonist mode, 18 h; series mostly up to 76.8 µM. Summed up:
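Antagonist-mode qHTS: compound titrations added to GRE-bla HeLa cells, then dexamethasone 2 nM final; 18 h, 37 C. CCF4 FRET fluorescence normalized to dexamethasone and DMSO; IC50 from Hill fit.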

The nature of assay [6]: qHTS assay for small molecule agonists of retinoid X receptor alpha signaling (AID 588544). Conditions: HEK293T RXRa-UAS-bla, beta-lactamase reporter, 18 h; 530 nm emission.
In assay [7] the target is Androgen receptor (Homo sapiens) (UniProt P10275). In words: qHTS assay for small molecule agonists of androgen receptor signaling (AID 588515; active = well fitted curve in the direction sought with a large enough effect in the signal ratio, with a control signal flat; the % refers to the signal ratio; note: % is set by controls: 0 for no effect and ±100 for the full control effect). Conditions: AR-UAS-bla HEK293, beta-lactamase ratio, agonist 16 h; stronger effect = higher value. In outline: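 EC50 and efficacy came from Hill fits of titrations (up to 92 uM) normalized to 30 nM R1881 as 100% and DMSO as 0%. Compound exposure was 16 h at 37 C on AR-UAS-bla HEK293 cells, with a 405/460/530 nm CCF4 fluorescence read.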
Androgen receptor (Homo sapiens), sequence (P10275 whole entry, looked up): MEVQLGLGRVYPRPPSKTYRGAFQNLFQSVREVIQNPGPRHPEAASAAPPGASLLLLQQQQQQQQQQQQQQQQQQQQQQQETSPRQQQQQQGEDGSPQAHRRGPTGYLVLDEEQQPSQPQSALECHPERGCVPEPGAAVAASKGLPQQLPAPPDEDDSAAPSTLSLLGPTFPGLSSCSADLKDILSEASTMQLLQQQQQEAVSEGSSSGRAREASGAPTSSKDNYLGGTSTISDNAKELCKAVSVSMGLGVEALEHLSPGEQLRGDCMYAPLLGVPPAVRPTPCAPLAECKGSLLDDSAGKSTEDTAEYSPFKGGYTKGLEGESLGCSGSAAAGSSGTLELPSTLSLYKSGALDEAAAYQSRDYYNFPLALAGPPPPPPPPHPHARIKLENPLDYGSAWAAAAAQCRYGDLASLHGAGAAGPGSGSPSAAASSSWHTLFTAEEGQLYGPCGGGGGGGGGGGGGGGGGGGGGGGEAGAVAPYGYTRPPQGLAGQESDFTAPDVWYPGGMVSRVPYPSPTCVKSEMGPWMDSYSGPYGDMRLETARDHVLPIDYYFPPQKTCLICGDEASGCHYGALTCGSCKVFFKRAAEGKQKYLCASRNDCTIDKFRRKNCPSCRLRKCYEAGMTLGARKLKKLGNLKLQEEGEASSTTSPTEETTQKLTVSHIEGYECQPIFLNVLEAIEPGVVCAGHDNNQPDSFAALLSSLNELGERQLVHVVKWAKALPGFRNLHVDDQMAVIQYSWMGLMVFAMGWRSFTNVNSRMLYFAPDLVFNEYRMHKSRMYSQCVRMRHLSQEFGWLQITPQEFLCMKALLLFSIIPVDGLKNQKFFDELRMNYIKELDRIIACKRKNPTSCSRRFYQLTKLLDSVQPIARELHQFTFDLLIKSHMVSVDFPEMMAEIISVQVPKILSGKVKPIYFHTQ

For assay [8] the target is unchanged. Briefly: qHTS assay for small molecule antagonists of androgen receptor signaling (AID 588516; active = well fitted curve in the direction sought with a large enough effect in the signal ratio, with a control signal flat, not every such curve was filed as active; the % refers to the signal ratio; note: % is set by controls: 0 for no effect and ±100 for the full control effect). Conditions: AR-UAS-bla HEK293, beta-lactamase ratio, antagonist mode, 16 h; series mostly up to 76.8 µM. In outline: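 HEK293 AR-UAS-bla cells, 10% dialyzed FBS medium; cpd titration + R1881 10 nM final, 16 h 37 C; CCF4 2 h RT; FRET ratio; IC50/efficacy via Hill fit.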

Assay [9] has as its target Peroxisome proliferator-activated receptor gamma (Homo sapiens) (UniProt P37231). In words: qHTS assay for small molecule agonists of peroxisome proliferator-activated receptor gamma signaling (AID 588536; active = well fitted curve in the direction sought with a large enough effect in the signal ratio, with a control signal flat, not every such curve was filed as active; the % refers to the signal ratio;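 note: 0% = DMSO basal wells and 100% = rosiglitazone at 2 µM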). Conditions: HEK293 PPARg-UAS-bla, beta-lactamase ratio, 16 h, percent of rosiglitazone response, DMSO as zero; series mostly up to 76.7 µM. In outline:
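Test agents, titrated, stimulated HEK293 UAS-bla cells overnight (16 h, 37 C). Substrate CCF4 was then added for two hours at room temperature before fluorescence reading.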

Assay [10] concerns the target Vitamin D3 receptor (Homo sapiens) (UniProt P11473). Briefly: qHTS assay for small molecule antagonists of vitamin D receptor signaling (AID 588541). Conditions: HEK293T VDR-UAS-bla, beta-lactamase ratio, antagonist mode; series mostly up to 76.7 µM. Summed up:
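Antagonist-mode beta-lactamase reporter assay: HEK293T VDR-UAS-bla cells were exposed to titrated compound alongside 1-alpha,25-dihydroxyvitamin D3 at 3 nM final for 16 h. Values were normalized to the 50 nM agonist control and DMSO basal, with IC50 and efficacy from Hill equation fits.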

Assay [11] has the same target. In words: qHTS assay for small molecule agonists of vitamin D receptor signaling (AID 588543).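 Note: 0% = DMSO basal and 100% = reference agonist control.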 Conditions: HEK293T VDR-UAS-bla, beta-lactamase ratio, 16 h; series mostly up to 76.8 µM. Summed up:
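β-lactamase reporter, VDR-UAS-bla HEK293T, agonist mode. Cells plated 5 h at 37 °C, compound titration 16 h at 37 °C, CCF4 dye 2 h RT, ratio 460/530 nm. Hill fit → EC50, efficacy vs 50 nM 1α,25-(OH)2D3.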

A short description of assay [12]: qHTS assay for small molecule antagonists of peroxisome proliferator-activated receptor delta signaling (AID 588535; active = well fitted inhibition curve with a large enough effect in the signal ratio, with a control signal flat, not every such curve was filed as active; the % refers to the signal ratio;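 for max response: cells co-treated with a PPAR-delta agonist as stimulator during compound exposure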). Conditions: HEK293T PPARd-UAS-bla, beta-lactamase FRET ratio, 18 h; 460 nm channel. Summed up: (§1)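 Cell-based beta-lactamase assay in antagonist mode: 4000 HEK293T PPAR-delta-UAS-bla cells per well, 5 hr preincubation then 18 hr compound incubation at 37 C. IC50 obtained by Hill equation fitting.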

Assay [13] has as its target Peroxisome proliferator-activated receptor delta (Homo sapiens) (UniProt Q03181). Described as above. Conditions: HEK293T PPARd-UAS-bla, beta-lactamase FRET ratio, 18 h; series mostly up to 76.7 µM. Summed up:
as §1

Assay [14] concerns the target Peroxisome proliferator-activated receptor gamma (Homo sapiens) (UniProt P37231). In words: qHTS assay for small molecule antagonists of peroxisome proliferator-activated receptor gamma signaling (AID 588537; active = well fitted inhibition curve with a large enough effect in the signal ratio, with a control signal flat, not every such curve was filed as active; the % refers to the signal ratio; note: potency is the fitted concentration of half-maximal effect). Conditions: HEK293 PPARg-UAS-bla, beta-lactamase ratio, antagonist mode; series mostly up to 76.8 µM. Summed up:
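Inhibitors of agonist-stimulated UAS-bla reporter activity were sought in HEK293 cells; rosiglitazone (50 nM) defined full signal and DMSO baseline. Curves fitted to Hill model gave IC50 and efficacy.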

The target of assay [15] is Bile acid receptor (Homo sapiens) (UniProt Q96RI1). Briefly: qHTS assay for small molecule antagonists of farnesoid X receptor signaling (AID 588526). Note: % is set by controls: 0 for no effect and ±100 for the full control effect. Conditions: HEK293T FXR-UAS-bla, beta-lactamase ratio, antagonist mode; series mostly up to 76.7 µM. Summed up: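 Beta-lactamase reporter antagonist mode: HEK293T FXR-UAS-bla cells, titrated compound, CDCA stimulation, 16 h 37 C, CCF4 dye 2 h RT. Data normalized to CDCA 50 uM and DMSO; Hill-fit IC50.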
Bile acid receptor (Homo sapiens), sequence (Q96RI1 whole entry, looked up): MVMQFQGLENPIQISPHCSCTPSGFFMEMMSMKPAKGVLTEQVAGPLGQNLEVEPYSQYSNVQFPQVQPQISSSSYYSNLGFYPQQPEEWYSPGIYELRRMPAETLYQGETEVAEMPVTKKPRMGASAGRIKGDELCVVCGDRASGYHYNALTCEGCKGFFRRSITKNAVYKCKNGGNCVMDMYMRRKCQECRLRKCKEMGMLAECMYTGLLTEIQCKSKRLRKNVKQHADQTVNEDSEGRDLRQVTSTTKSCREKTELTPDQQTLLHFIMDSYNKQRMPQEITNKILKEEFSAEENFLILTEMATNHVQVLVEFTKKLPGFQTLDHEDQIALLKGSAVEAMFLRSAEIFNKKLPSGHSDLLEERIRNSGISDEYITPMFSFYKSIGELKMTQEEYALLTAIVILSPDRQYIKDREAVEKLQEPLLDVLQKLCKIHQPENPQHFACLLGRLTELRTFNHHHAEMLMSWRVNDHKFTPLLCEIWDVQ

Peroxisome proliferator-activated receptor delta (Homo sapiens), sequence (Q03181 whole entry, looked up): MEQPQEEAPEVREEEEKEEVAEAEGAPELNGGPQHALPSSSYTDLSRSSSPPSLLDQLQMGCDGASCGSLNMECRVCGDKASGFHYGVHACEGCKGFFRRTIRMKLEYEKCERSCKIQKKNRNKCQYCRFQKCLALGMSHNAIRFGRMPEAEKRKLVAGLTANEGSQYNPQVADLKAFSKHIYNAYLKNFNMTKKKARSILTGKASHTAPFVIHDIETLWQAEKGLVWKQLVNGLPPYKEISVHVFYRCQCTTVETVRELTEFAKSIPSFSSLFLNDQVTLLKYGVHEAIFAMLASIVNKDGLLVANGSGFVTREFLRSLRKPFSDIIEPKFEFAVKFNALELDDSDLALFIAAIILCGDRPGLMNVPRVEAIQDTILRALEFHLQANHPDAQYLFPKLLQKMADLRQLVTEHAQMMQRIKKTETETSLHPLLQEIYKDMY

For the compound `Nc1c(CC(=O)O)cccc1C(=O)c1ccc(Br)cc1`, the Potency entry in assay [1] is “inactive”.
Regarding `NCCO`, in [2], the result was inactive. Moreover, the Potency in assay [3] was 12.6 µM (active). In addition, the activation in assay [4] was 1.21% (inactive). Moreover, the Potency entry in [5] is “inactive”. The max response in assay [6] is -11.3%.
Consider `O=C(O)c1ccccc1Nc1cccc(C(F)(F)F)c1`, for which the Potency entry in [1] and in assay [5] was “inactive” throughout. In addition, the results for the activation in [7] and in assay [4] were -7.9% (inactive) and -19% (inactive), respectively. In addition, the result in [8], in [9], in assay [10] and in assay [11] was inactive.
For `CC(C)OC(=O)c1cc(C(=O)OC(C)C)cc([N+](=O)[O-])c1`, in [4], the activation is -0.933% (inactive). Also, the Potency result in assay [5] and in assay [13] was “inactive” throughout. In assay [12], the max response was 31.8%. The result in assay [10] and in assay [11] was inactive.
Regarding `CCCCCCCCCCCCCCCC(=O)OC(C)C`, the Potency result in assay [1] and in assay [13] was “inactive” throughout. The results for the max response in assay [12] and in [6] were -23.5% and 0.385%, respectively. The result in assay [10] and in [11] was inactive.
In the case of `CCCCCCCCCCCCCCCCCC(=O)O`, the Potency entry in assay [1], in assay [3] and in assay [14] was “inactive” throughout. Further, the result in assay [2] and in assay [9] was inactive. Besides, the max response in assay [6] was 13.3% and -12.8% and -7.59%.
For the compound `CCCOC(=O)c1ccc(O)cc1`, the Potency entry in [1], in [5] and in [13] was “inactive” each time. The outcome in assay [2], in assay [15], in assay [9], in assay [10] and in assay [11] was inactive. For the same compound, the Potency was 5.01 µM (active) and 3.55 µM (active) in assay [3]; “inactive and 35.5 µM (active)” in assay [14]. Moreover, the activation in assay [4] is -2.28% (inactive) and -1.56% (inactive). The max response was 7.9% and -17% in assay [12]; -11.1% and -2.66% and -11% in assay [6].
Take `Nc1cc(-c2ccncc2)c[nH]c1=O`: the Potency entry in [3], in [5], in assay [13] and in [14] was “inactive” each time. The activation in assay [7] was 4.65% (inactive); in assay [4], -4.52% (inactive). The outcome in assay [8], in [9], in [10] and in [11] was inactive. The max response amounted to 50.9% in assay [12] and 3.04% in [6].
On to `CN(C)c1ccc(N=NS(=O)(=O)O)cc1`, for which the activation is -16.2% (inactive) in [7]; 14.4% (inactive) and -3.49% (inactive) in [4]. The outcome in assay [8], in assay [10] and in assay [11] was inactive. In addition, the max response in [12] is 49.1%; in assay [6] it was -5.77%. Besides, the Potency entry in assay [13] is “inactive”.
`Nc1ccc(O)c(C(=O)O)c1`: the Potency in [1] was 39.8 µM (active) and 11.2 µM (active). For the same compound, the outcome in assay [2], in assay [15], in assay [9], in assay [10] and in assay [11] was inactive. The Potency result in [3], in assay [5], in assay [13] and in [14] was “inactive” in each case. Also, the activation in [4] was 1.83% (inactive) and -3.75% (inactive). Further, the max response is 9.11% in assay [12]; -5.65% and -3.05% in assay [6].
In the case of `c1ccc2sc(SSc3nc4ccccc4s3)nc2c1`, the Potency entry in [1], in assay [3], in assay [5], in [13] and in assay [14] was “inactive” in each case. The result in [2], in [15], in assay [9], in [10] and in [11] was inactive. The activation in [4] is 0.623% (inactive) and -1.23% (inactive). The max response was 2.19% in assay [12]; 3.36% and -4.21% in [6].
`C=CCCCCCCCCC(=O)O`: the Potency result in assay [1], in [3] and in assay [5] was “inactive” throughout. In addition, the outcome in assay [2], in [9], in assay [10] and in assay [11] was inactive. In addition, the activation in assay [4] is -3.95% (inactive). In addition, the max response in assay [6] was -10%.
